62 compounds from PubChem BioAssay AID588590 (National Center for Advancing Translational Sciences (NCATS), 2011) can be followed below.

Screen size: about 390,000 compounds; about 4,000 (1%) were called active. Where a call stands in place of a potency, no number is given. Not shown: some 7% with an inconclusive outcome. Calls follow the shape of the dose curve; as a rule, active = well fitted inhibition curve with a large enough effect; inconclusive = small, poorly fitted or top-dose-only effect, or another doubt; inactive = no such curve, though single readings can be large or run the other way. This excerpt belongs to a sample that is enriched for actives.
Potency is read from the fitted curve at half-maximal effect.

Sequence of DNA polymerase iota (Homo sapiens) (Q9UNA4 whole entry, looked up): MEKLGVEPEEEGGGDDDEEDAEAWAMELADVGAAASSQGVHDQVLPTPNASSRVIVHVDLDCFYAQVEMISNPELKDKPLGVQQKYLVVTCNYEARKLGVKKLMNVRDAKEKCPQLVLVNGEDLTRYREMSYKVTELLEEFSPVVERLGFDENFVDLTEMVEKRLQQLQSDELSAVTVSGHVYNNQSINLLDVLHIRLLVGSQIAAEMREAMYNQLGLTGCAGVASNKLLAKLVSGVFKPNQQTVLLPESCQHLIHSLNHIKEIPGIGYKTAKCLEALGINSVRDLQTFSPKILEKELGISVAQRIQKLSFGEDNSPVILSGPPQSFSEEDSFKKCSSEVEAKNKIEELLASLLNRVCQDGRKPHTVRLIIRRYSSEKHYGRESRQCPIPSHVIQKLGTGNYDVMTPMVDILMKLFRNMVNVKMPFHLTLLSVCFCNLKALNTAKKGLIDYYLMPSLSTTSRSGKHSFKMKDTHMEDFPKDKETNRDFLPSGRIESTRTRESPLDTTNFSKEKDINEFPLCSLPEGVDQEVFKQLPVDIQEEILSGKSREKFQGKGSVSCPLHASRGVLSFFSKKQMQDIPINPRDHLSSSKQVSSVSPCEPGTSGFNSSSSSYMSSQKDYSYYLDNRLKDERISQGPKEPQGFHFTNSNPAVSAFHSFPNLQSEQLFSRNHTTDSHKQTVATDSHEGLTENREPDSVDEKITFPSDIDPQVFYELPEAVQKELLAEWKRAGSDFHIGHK

The test concerns the target DNA polymerase iota (Homo sapiens) (UniProt Q9UNA4). The test can be described thus: qHTS for Inhibitors of Polymerase Iota. As to conditions: Pol iota fluorescent replication assay, 10 min; series mostly up to 115 µM. An excerpt: DNA polymerases, such as Pol iota, are specifically involved in DNA repair. Pol iota specifically plays an important role in translesion synthesis, where the normal high-fidelity DNA polymerases cannot proceed and DNA synthesis stalls. […] Thus, while pol eta's (and most likely iota's) normal function is to protect humans against the deleterious consequences of DNA damage, under certain conditions they can have deleterious effects on human health. As a consequence, we propose to utilize a high throughput replication assay to identify small molecule inhibitors of pol iota.
In a collaboration between the National Institute of Child Health & Human Development (NICHD) and NIH Chemical Genomics Center, a high-throughput, fluorescent screen was developed to screen the NIH Molecular Libraries Small Molecule Repository (MLSMR). This screen is used to identify inhibitors of pol iota.
NIH Chemical Genomics Center [NCGC]
NIH Molecular Libraries Probe Centers Network [MLPCN]
Assay Submitter (PI): Roger Woodgate, NICHD)
Three microliters of reagents (buffer in column 3 and 4 as negative control and 10 nM Pol iota in columns 1, 2, and 5-48) will be dispensed into 1,536-well black solid-bottomed plate. Compounds (23 nL) will be transferred via Kalypsys pin tool equipped with 1536-pin array. The plates will then be incubated for 15 min at room temperature, and 1 µL substrate (50 nM final concentration) will be added to start the reaction and kinetically read twice at 0 min and 10 min on the Viewlux reader.
As for `Cc1ccc(NC(=O)CN2C(=O)C(c3ccc(F)cc3)=NC23CCCCCC3)c(C)c1`, the Potency was 44.7 µM (active). Take `COc1ccc(OC)c(-n2nnc(-c3nc(-c4cc(OC)c(OC)c(OC)c4)no3)c2C)c1`: the Potency result was “inactive”. As for `CCOc1ccccc1C(=O)NCc1ccc2c(c1)CCN2C(=O)c1ccc(F)cc1`, the Potency result was “inactive”. In the case of `CN1CCN(/N=C2/C(=O)Nc3ccc([N+](=O)[O-])cc32)CC1`, the Potency entry was “inactive”. `COc1ccc(-n2nc(C(=O)NCCc3ccc(Cl)cc3)c3c4ccccc4n(C)c3c2=O)cc1Cl`: the Potency entry was “inactive”. On to `CCOc1ccc(NC(=O)CSc2nnc3c(n2)[nH]c2ccc(S(=O)(=O)N4CCOCC4)cc23)cc1`, for which the Potency result is “inactive”.

For the compound `COc1ccc(-c2cc(C(=O)NCc3cc(OC)c(OC)c(OC)c3)[nH]n2)cc1`, the Potency entry is “inactive”. `N#Cc1ccc[n+](CC(=O)c2ccc(F)cc2)c1`: the Potency entry was “inactive”. For the compound `CCOc1ccc(N=C2SC(C(=O)O)CC(=O)N2C)cc1` (configuration not stated), the Potency entry was “inactive”.

Consider `Cc1ccc(NC(=O)c2cc(S(=O)(=O)NCCC3=CCCCC3)ccc2F)cc1C`, for which the Potency result was “inactive”. `CCOc1ccc(NC(=O)CCNC(=O)c2ccc(Br)cc2)cc1`: the Potency result was “inactive”. The value for `O=C(COc1ccccc1)Nc1ccc(C(=O)N2CCCC2)cc1` was 89.1 µM (active). In the case of `O=C(NCCCO)C(=O)Nc1c2c(nn1-c1ccccc1)CSC2`, the Potency result is “inactive”. The entry for `Cc1nn(-c2nc(-c3ccccc3)cc(C(F)(F)F)n2)c(C)c1Cl` is “inactive”; for `O=C(Nc1ccc2oc(-c3ccc(O)c(Br)c3)nc2c1)c1cc2ccccc2o1` it is “inactive”; for `CCCCC(CCCC)c1ccc(C=Nc2ccc(/C=C/c3ccnc4ccccc34)cc2)cc1` it is “inactive”. The value for `CCCC(=O)n1nc(-c2ccccc2)nc1N` was 79.4 µM (active).

In the case of `O=[N+]([O-])c1cc(-c2nc(-c3ccccc3)no2)ccc1NCc1ccco1`, the Potency result was “inactive”. As for `CCOc1ccc(NC(=O)c2ccc(NC(=O)COC(=O)c3ccc(NC(=O)CC#N)cc3)cc2)cc1`, the Potency is 8.91 µM (active). As to `COc1cc(NC(=O)CSc2nc3nc(C)c(Cc4ccc(C)cc4)c(C)n3n2)cc(OC)c1OC`, the Potency result was “inactive”.

Take `O=C(c1cnn2c1NC(=C1CC1)C=C2C(F)F)N1CCc2ccccc2C1`: the Potency result was “inactive”. Regarding `COC(=O)C1=C(C)NC(=O)/C1=C/c1ccc(CNS(=O)(=O)c2ccc(C)cc2)o1`, the Potency result was “inactive”.

As to `CCc1ccc(N2CC(C(=O)Nc3ccc(S(=O)(=O)Nc4nccs4)cc3)CC2=O)cc1` (configuration not stated), the Potency result was “inactive”. As for `CC1(C)CC(=O)c2cc(C(=O)NCc3ccccc3)c(=O)[nH]c2C1`, the Potency entry is “inactive”. Turning to `COc1ccc(CNC(=O)c2ccc(NC(=O)N3CC4CCCN4c4ccccc43)cc2)cc1` (configuration not stated), the Potency result is “inactive”. Take `Cc1c(N=Nc2ccc(N(C)C)cc2)c(=O)n(-c2ccccc2)n1C`: the Potency result is “inactive”. In the case of `CCN(CCCNC(=O)c1cc2cc3cc(OC)ccc3nc2s1)c1ccccc1`, the Potency result is “inactive”. Take `CC1C(=O)Nc2ccc(S(=O)(=O)N3CCN(c4ccccc4F)CC3)cc2NC1=O` (configuration not stated): the Potency result is “inactive”. The figure for `O=c1nc2s/c(=C\c3ccco3)c(=O)n2nc1Cc1ccccc1` is 7.94 µM (active); for `CN(C)CCNC(=O)c1ccc(Cl)c2cc3ccccc3nc12` it is 89.1 µM (active); for `O=C(COc1ccccc1C(=O)Nc1ccccc1)Nc1cccc(F)c1` it is “inactive”.

Regarding `Cc1ccc(C)c2[nH]c(=O)c(CN(Cc3cccnc3)C(=S)NCc3ccco3)cc12`, the Potency is 44.7 µM (active). The entry for `Cc1ccc(NC(=O)CN2c3ccccc3S(=O)(=O)c3ccccc32)cc1F` is “inactive”. For `COC(=O)c1ccc(NC(=O)c2cnn(-c3ccc(Cl)cc3)c2C2CCN(C(=O)OC(C)(C)C)CC2)cc1`, the Potency is 89.1 µM (active). As for `COc1ccc(/C=C/c2ccnc3ccccc23)cc1OC`, the Potency result was “inactive”. With `CCSc1nnc2c(n1)OC(c1ccc(OCC(=O)O)cc1)Nc1ccccc1-2` (configuration not stated), the Potency entry was “inactive”.

Take `O=C(COc1ccc(-n2cnnn2)cc1)Nc1ccccc1Cl`: the Potency was 79.4 µM (active). The value for `CCc1nn(CC(=O)Nc2cccc(C)c2C)c(=O)c2cc3sccc3n12` was “inactive”; that for `Cc1ccc(/C=N/NC(=S)NC2CCCCC2)o1` was “inactive”; that for `COc1ccc(CN(C)C(=O)c2cc(-c3ccc(C)cc3C)nc3ccccc23)c(OC)c1OC` was “inactive”.

For `Cc1cccc(CN2Cc3cccc4c3[C@H](C=CC4)CC2=S)c1`, the Potency entry was “inactive”. Take `CN(C)S(=O)(=O)c1cccc(-c2nn(-c3ccccc3)cc2/C=C2\SC(=S)N(CC(=O)O)C2=O)c1`: the Potency is 31.6 µM (active). For `C/C(=N\Nc1ccccc1)c1cccs1`, the Potency entry was “inactive”. Consider `Cc1ccccc1Nc1nn2c(=O)c3ccc(C(=O)NCCc4ccc(Cl)cc4)cc3nc2s1`, for which the Potency result is “inactive”. For the compound `COc1ccc(NC(=O)c2sc(N3CCOCC3)nc2-c2ccccc2)c(OC)c1`, the Potency entry is “inactive”. The entry for `O=C(CCNC(=O)c1ccccc1Cl)NN=Cc1ccco1` is “inactive”.

As to `Cc1ccccc1NC(=O)Cn1c(=O)n(Cc2ccco2)c(=O)c2ccc(C(=O)NC3CCCC3)cc21`, the Potency result was “inactive”. For the compound `CN(C)c1ccc(/C=C/c2sc3ccccc3[n+]2C)cc1`, the Potency is 79.4 µM (active). `CN(C(=N)N)c1ccc(/C=C2\C=Cc3ccccc32)cc1`: the Potency entry was “inactive”. The value for `COc1cc(Nc2nc(-c3ccc(OC)c(OC)c3)nc3ccccc23)cc(OC)c1` was “inactive”; that for `COc1ccc(N=C2SC(C(=O)Nc3ccc(F)cc3)CC(=O)N2C)cc1` (configuration not stated) was “inactive”; that for `COC(=O)c1ccc(Cn2c(SCC(=O)N(C)c3ccccc3)nc3ccccc32)cc1` was “inactive”. As for `ClC/C=C/C[n+]1ccccc1Cl`, the Potency result was “inactive”.

Turning to `Cc1ccccc1-c1nnc(SCC(=O)NCc2ccc3c(c2)OCO3)n1C`, the Potency result was “inactive”. `CCc1ccc(N2CC(C(=O)N3CCCCCC3)CC2=O)cc1` (configuration not stated): the Potency result is “inactive”. On to `O=C(c1cc(-c2ccc(Cl)s2)nc2ccccc12)N1CCOCC1`, for which the Potency entry is “inactive”. Consider `CCOC(=O)c1c(C)[nH]c(C)c1S(=O)(=O)N1CCC(C(=O)Nc2ccc(C)c(Cl)c2)CC1`, for which the Potency result is “inactive”.

As for `Cc1ccc(NC(=O)c2cc(-c3ccc(C)o3)nc3ccccc23)nc1`, the Potency was 20 µM (active). Consider `O=C(NCCCN1CCN(c2cccc(Cl)c2)CC1)c1nnc(Cc2ccc(F)cc2Cl)o1`, for which the Potency entry is “inactive”. In the case of `Fc1ccc(Nc2nc(SCc3ccccc3Cl)nc3ccccc23)cc1`, the Potency is 79.4 µM (active). The value for `COc1ccc(C)cc1NC(=O)COCc1cc(-c2cccs2)on1` was “inactive”; that for `COc1ccc(-c2cc(-c3ccccc3)nc3c2COc2ccc(Cl)cc2-3)cc1` was “inactive”.
